Compounds without any hit were thinned out: in the full panel of roughly 83,000, 20% have a hit.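 Values shown are percent growth following 48 h exposure of cells in 96-well plates to a single concentration of compound; below 10 was considered active.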 Active and inactive are the calls of the source.
test system: SNB-75 CNS; assay: NCI-60 one-dose screen, 48 h (100 = growth as untreated, 0 = no growth, -100 = all killed); details: 10 µM

Q: `CCCCCCCNc1nc(C=O)ncc1-c1ccc(C(F)(F)F)cc1` was tested. Which growth did it give?
A: The growth was 97% (inactive).

Q: How did the growth turn out when `CCCCCCN1CCN(Cc2ccc(N(CC)CC)cc2)C(=O)C1=O` was run?
A: Its growth is 14% (inactive).

Q: `O=C(Nc1cccc(-n2cc(-c3ccncc3)c(-c3ccc(O)c(Cl)c3)n2)c1)Nc1ccc(Cl)c(Cl)c1` was tested. Which growth did it give?
A: Its growth is 7.7% (active).

Q: With `S=C1SCC(c2ccccc2)S1` (centres undefined) as the compound, how does the growth read?
A: The growth was 92.2% (inactive).

Q: Which growth does the source give for `COc1cccc(C(=O)Nc2ccc(CN3CCc4nc5cc(OC)c(OC)cc5cc43)cc2)c1` here?
A: Its growth is 49.2% (inactive).

Q: Which growth does the source give for `COc1ccc(-c2nn(-c3cccc(NC(=O)c4cc(C(F)(F)F)cc(C(F)(F)F)c4)c3)cc2-c2ccncc2)cc1Cl` here?
A: The growth was 60.9% (inactive).

Q: For `O=C(Nc1ccccc1)Nc1cccc(-n2cc(-c3ccncc3)c(-c3ccc(O)c(Cl)c3)n2)c1`, which growth is on record?
A: Its growth is 48.3% (inactive).

Q: Which growth does the source give for `N#CCCN1C/C(=C/c2ccc(Cl)cc2)C(=O)/C(=C/c2ccc(Cl)cc2)C1` here?
A: Its growth is 11.6% (inactive).

Q: Which growth does the source give for `COc1ccc(-c2nn(-c3cccc(NC(=O)c4cccc(C(F)(F)F)c4)c3)cc2-c2ccncc2)cc1Cl` here?
A: The growth was 6.59% (active).

Q: How did the growth turn out when `COc1ccc([N+](=O)[O-])c(C(=O)O)c1` was run?
A: Its growth is 100% (inactive).

Q: `CN(C)CCN=c1nc2c(c(N)n1-c1ccccc1)c(=S)n(-c1ccccc1)c(=S)n2-c1ccccc1` was tested. Which growth did it give?
A: The growth was 79% (inactive).

Q: Which growth does the source give for `O=C(Nc1cccc(-n2cc(-c3ccncc3)c(-c3ccc(O)c(Cl)c3)n2)c1)c1cccc(C(F)(F)F)c1` here?
A: Its growth is 39.4% (inactive).

Q: How did the growth turn out when `COc1cccc(NC(=O)c2sc3nc4c(cc3c2N)C(O)CCC4)c1` (centres undefined) was run?
A: Its growth is 44.6% (inactive).

Q: How did the growth turn out when `O=S(=O)(NCCCNc1nccc(-c2c(-c3ccc(F)cc3)nc3sccn23)n1)c1ccc2ccccc2c1` was run?
A: The growth was 50.1% (inactive).

Q: How did the growth turn out when `COc1ccc(-c2nn(-c3cccc(NC(=O)Nc4cccc(C(F)(F)F)c4)c3)cc2-c2ccncc2)cc1Cl` was run?
A: The growth was 21.5% (inactive).

Q: For `COc1ccc(-c2nn(-c3cccc(NC(=O)c4ccc(Cl)c(Cl)c4)c3)cc2-c2ccncc2)cc1Cl`, which growth is on record?
A: Its growth is 74.8% (inactive).

Q: `Cc1c(Cl)cccc1NC(=O)c1sc2nc3c(cc2c1N)C(=O)CCC3` was tested. Which growth did it give?
A: The growth was 27% (inactive).

Q: How did the growth turn out when `COc1cc(/C=C/C(=O)c2ccc(Cl)cc2)ccc1OS(=O)(=O)c1ccc(C)cc1` was run?
A: Its growth is 105% (inactive).

Q: For `O=C(N/N=C/c1cc2ccccc2c2ccccc12)c1cc(O)c(O)c(O)c1`, which growth is on record?
A: The growth was 56.4% (inactive).

Q: With `COc1ccc(-c2nn(-c3cccc(NC(=O)c4ccc(N5CCOCC5)c(C(F)(F)F)c4)c3)cc2-c2ccncc2)cc1Cl` as the compound, how does the growth read?
A: The growth was 47% (inactive).

Q: With `COc1ccc(-c2cc(/C=C/C(=O)c3cc(OC)c(OC)c(OC)c3)[nH]n2)cc1OC` as the compound, how does the growth read?
A: Its growth is 17.8% (inactive).

Q: How did the growth turn out when `CC1=C(N2CCOCC2)C(N2CCOCC2)=C(C)C(=O)C1=O` was run?
A: Its growth is 97.4% (inactive).

Q: Which growth does the source give for `Cc1ccc(C)c(C(O)(c2cc(C)ccc2C)C2(O)CCCCC2)c1` here?
A: The growth was 95.9% (inactive).

Q: With `COc1ccc(-c2nn(-c3cccc(NC(=O)c4ccc5c(c4)OCCO5)c3)cc2-c2ccncc2)cc1Cl` as the compound, how does the growth read?
A: The growth was 2.6% (active).

Q: With `Cc1ncc(-c2ccoc2)c(NC2CCCCCC2)n1` as the compound, how does the growth read?
A: The growth was 97% (inactive).

Q: How did the growth turn out when `O=S(=O)(NCCNc1nccc(-c2c(-c3ccc(F)cc3)nc3sccn23)n1)c1ccc2ccccc2c1` was run?
A: Its growth is 79.3% (inactive).

Q: Which growth does the source give for `COc1ccc2c(c1)nc(N)c1c3cccnc3cn21` here?
A: The growth was 42% (inactive).

Q: `O=C(Nc1cccc(-n2cc(-c3ccncc3)c(-c3ccc(O)c(Cl)c3)n2)c1)c1ccc(Cl)c(Cl)c1` was tested. Which growth did it give?
A: Its growth is 38.5% (inactive).

Q: Which growth does the source give for `CCN1CCCC1CNC(=O)c1ncc(-c2ccc(C(F)(F)F)cc2)c(NC2CCCCCC2)n1` (centres undefined) here?
A: The growth was 74.3% (inactive).

Q: Which growth does the source give for `Clc1ccc(-c2cn(-c3ccccc3)c(-c3ccccc3)n2)c(Cl)c1` here?
A: Its growth is -83.3% (active).

Q: For `CCCCCCCCCCCCCCCC(=O)OC1[C@@H](OC(=O)CCCCCCCCCCCCCCC)[C@@H](C(=O)N[C@@H](CCCCN)C(=O)OC)O[C@H]1n1cnc2c(=O)[nH]c(NC(=O)C(C)C)nc21` (some centres undefined), which growth is on record?
A: The growth was 94.1% (inactive).

Q: How did the growth turn out when `O=c1oc2cc(OS(=O)(=O)c3ccccc3)ccc2c2c1CCCCC2` was run?
A: The growth was 69.5% (inactive).

Q: Which growth does the source give for `O=C1Nc2ccccc2C1=NC1CCCCC1` here?
A: The growth was 88.1% (inactive).

Q: Which growth does the source give for `O=C(Nc1cccc(-n2cc(-c3ccncc3)c(-c3ccc(O)c(Cl)c3)n2)c1)c1ccc(N2CCOCC2)c(C(F)(F)F)c1` here?
A: Its growth is 33.5% (inactive).

Q: Which growth does the source give for `O=C(Nc1ccc(OS(=O)(=O)c2ccccc2)cc1)C12CC3CC(CC(C3)C1)C2` here?
A: Its growth is 56.4% (inactive).

Q: `O=C(Nc1cccc(-n2cc(-c3ccncc3)c(-c3ccc(O)c(Cl)c3)n2)c1)c1cc(C(F)(F)F)cc(C(F)(F)F)c1` was tested. Which growth did it give?
A: Its growth is 59.4% (inactive).

Q: How did the growth turn out when `CCCC#CCN(CC)CC` was run?
A: Its growth is 97.1% (inactive).

Q: `Cc1ccc(S(=O)(=O)OCCN(CCOS(=O)(=O)c2ccc(C)cc2)c2c[nH]c(=O)[nH]c2=O)cc1` was tested. Which growth did it give?
A: Its growth is 92.2% (inactive).

Q: How did the growth turn out when `CCOC(=O)C(NC(=O)C(Cl)Cl)C(O)c1ccccc1` (centres undefined) was run?
A: The growth was 91.3% (inactive).

From PubChem BioAssay (NCI)
